Measurements: the supplement of paper PMC3334620
In all, about 33,000 sequences were measured (“E-score (-0.5 to 0.5)”: median about -0.041, highest 2% from about 0.37 on). The sample as a whole holds a higher share of the highest values than the screen did.

Target: T1, Ecm22 (UniProt Q05958)
T1 sequence: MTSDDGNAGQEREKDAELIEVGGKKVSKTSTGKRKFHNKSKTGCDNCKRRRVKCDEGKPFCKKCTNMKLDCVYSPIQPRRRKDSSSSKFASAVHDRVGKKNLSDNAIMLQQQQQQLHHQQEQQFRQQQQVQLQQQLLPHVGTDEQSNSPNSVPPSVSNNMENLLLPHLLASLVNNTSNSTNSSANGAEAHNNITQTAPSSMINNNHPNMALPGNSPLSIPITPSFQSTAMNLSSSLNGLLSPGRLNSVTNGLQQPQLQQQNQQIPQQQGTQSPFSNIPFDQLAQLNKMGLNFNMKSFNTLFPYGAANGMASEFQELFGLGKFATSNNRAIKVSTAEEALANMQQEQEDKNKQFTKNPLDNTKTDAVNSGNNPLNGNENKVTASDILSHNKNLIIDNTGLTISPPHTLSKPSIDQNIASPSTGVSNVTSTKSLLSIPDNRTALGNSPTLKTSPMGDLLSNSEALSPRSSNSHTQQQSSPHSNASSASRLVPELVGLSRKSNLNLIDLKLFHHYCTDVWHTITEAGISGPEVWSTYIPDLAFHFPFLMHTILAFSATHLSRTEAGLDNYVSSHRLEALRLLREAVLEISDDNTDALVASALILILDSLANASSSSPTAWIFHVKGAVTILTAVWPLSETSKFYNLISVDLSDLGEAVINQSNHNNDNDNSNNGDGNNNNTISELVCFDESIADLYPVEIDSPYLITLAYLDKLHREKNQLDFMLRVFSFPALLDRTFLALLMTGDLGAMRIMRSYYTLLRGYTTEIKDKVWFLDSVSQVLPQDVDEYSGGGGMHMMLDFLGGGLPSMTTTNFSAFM
Experiment: PBM E-score (8-mer binding enrichment) (E-score (-0.5 to 0.5)); higher = stronger / more preferred TF binding
Settings: protein concentration: 200 nM; construct: GST-full length
Description: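 Universal 'all 10-mer' protein binding microarrays (Agilent AMADID 015681) probed with GST-tagged S. cerevisiae TFs (full-length or DBD) made by in vitro transcription/translation (PURExpress), about 100-200 nM. Bound TF was detected with fluorescent anti-GST. Each ungapped 8-mer (which stands for itself and its reverse complement) is scored by the PBM enrichment score (E-score), a modified Wilcoxon-Mann-Whitney statistic from -0.5 to +0.5, computed with the Universal PBM Analysis Suite. Scale: above 0.35 generally sequence-specific binding.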

| Sequence | PBM E-score |
| --- | --- |
| CTCAAGTA | -0.142 |
| CCTCTCAA | -0.127 |
| ATTATACC | 0.104 |
| CACGACTG | 0.0526 |
| TAGTACGA | 0.443 |
| CTTTACGC | 0.211 |
| CCAGTTGC | -0.196 |
| GTCGTTCA | 0.448 |
| CCTACGAA | 0.192 |
| CACTGGGG | -0.267 |
| TATCGCCA | -0.0963 |
| AACGGGCT | 0.16 |
| GTAAACAA | 0.279 |
| AGTTCTGC | 0.17 |
| CGAAGCAG | 0.147 |
| GTTTAAAC | 0.285 |
| AGTTACGA | 0.393 |
| ACCGTTTA | 0.432 |
| CTTCTAAA | -0.0244 |
| CGCCGTAA | 0.26 |
| GCGGCACC | -0.0132 |
| CAATCGTG | -0.215 |
| CACGACAA | 0.09 |
| GATTAGCC | 0.0338 |
| GCTAGCCC | -0.379 |

| Sequence | PBM E-score |
| --- | --- |
| CCCGTAGC | 0.154 |
| GGCGTAAC | -0.0339 |
| CCTTCCGC | -0.184 |
| CCTACGGA | -0.34 |
| ACGAGGCG | 0.431 |
| ATAGACAT | -0.0449 |
| ATCCGTTA | 0.177 |
| CACGAGGA | 0.196 |
| ACGACAGG | 0.339 |
| ACATAGCA | -0.131 |
| GACGAGGA | 0.175 |
| AAACGGGG | 0.361 |
| CAACGACA | 0.346 |
| TCACGAAA | -0.00573 |
| ACTCATGC | -0.0706 |
| CATACGTA | 0.288 |
| TCTATGCA | -0.148 |
| AGAACGTC | -0.0743 |
| TCGGGTCA | 0.241 |
| GGCGATGA | -0.00497 |
| CGAGTACA | 0.246 |
| AGTCTACC | -0.156 |
| ACATACGA | 0.466 |
| CCGAGGAA | 0.0818 |
| CCTACGAC | 0.232 |

| Sequence | PBM E-score |
| --- | --- |
| ATTTCGTA | 0.444 |
| CCGTATGA | 0.396 |
| CCCTTCCA | -0.32 |
| GGGTGGAA | -0.284 |
| GAACGAAC | 0.453 |
| AAGTTGGT | 0.0141 |
| ATCTCGTC | 0.158 |
| CCGACCAA | 0.105 |
| GTTCGTCA | 0.0919 |
| GAAAAGAA | 0.0308 |
| CAGTACGC | 0.06 |
| CTCTCGTC | 0.0625 |
| TCTCCTAA | -0.203 |
| CACGTAGC | -0.026 |
| GGCACAAA | -0.134 |
| CTGACGTA | 0.132 |
| AAGCTCAG | -0.321 |
| CCCTTCTC | -0.218 |
| CCGTTTAG | 0.433 |
| GTAACGAC | 0.289 |
| ACGGTAAC | 0.151 |
| TCAAACAA | -0.155 |
| CACGAAGC | 0.0604 |
| ACGTAAAA | 0.243 |
| ATACGAAC | 0.474 |

| Sequence | PBM E-score |
| --- | --- |
| CGCGATCA | 0.179 |
| TAATCGGA | 0.16 |
| ATAGCTCC | -0.169 |
| CTCTCCGC | -0.147 |
| AAGAAAAC | 0.0702 |
| AAAACGAC | 0.363 |
| ACGCTGGA | 0.126 |
| GAACTTGC | -0.0845 |
| CGTTTCCC | 0.261 |
| AAGTAGCA | -0.137 |
| AGCAGGGC | -0.0233 |
| GTAACGAA | 0.306 |
| AGAACAAA | 0.0892 |
| TACCGCAA | 0.0649 |
| CTTCGTGA | 0.209 |
| CTACGACA | 0.347 |
| GGTTCCTA | -0.128 |
| TCTCTTCA | -0.0952 |
| GGCGTACC | 0.279 |
| ATCGTATA | 0.488 |
| AAATAGCT | -0.0997 |
| GTTAACGA | 0.408 |
| AGACGAGC | 0.211 |
| ACGTCGTG | 0.117 |
| CCGCAACG | 0.377 |

| Sequence | PBM E-score |
| --- | --- |
| AAACCGTA | 0.27 |
| ACCTTAAC | 0.0365 |
| CTGTCGTC | 0.161 |
| AAGTACGA | 0.448 |
| CCGGTCTA | -0.0788 |
| ACAACGAG | 0.288 |
| ACCGACCT | 0.0975 |
| AGGTCGTA | 0.458 |
| GAGTATAC | 0.286 |
| TCAGTCGA | 0.0318 |
| ATTCGTAC | 0.468 |
| ACGCAGGA | 0.108 |
| CTTTCGGA | 0.0148 |
| CGAACAAA | 0.2 |
| ACGAGATG | 0.365 |
| CCGTAGAA | 0.122 |
| ATTTGCGG | 0.0753 |
| CAGGCTGC | -0.272 |
| GAACGACC | 0.451 |
| TACGTACA | 0.328 |
| CGTATAAG | 0.466 |
| ACCGTCTG | -0.112 |
| CGCGTTCA | 0.185 |
| TACGAAGA | 0.444 |
| CGGTACGA | 0.492 |

| Sequence | PBM E-score |
| --- | --- |
| CGTTTATC | 0.42 |
| CACGACAG | 0.0642 |
| AACGAGTC | 0.419 |
| CATGGCGC | -0.137 |
| CTTACGAC | 0.394 |
| CGGATTTC | 0.0823 |
| CCAAACGA | 0.437 |
| CGTCTAAC | -0.0542 |
| ACCTTTCA | -0.0376 |
| TCGGTTAA | 0.387 |
| ACGGTACC | 0.206 |
| GGTATTTA | -0.00022 |
| CATCAATG | -0.153 |
| AAACGAGT | 0.456 |
| CCCGATCA | 0.197 |
| CATACGCC | 0.182 |
| GGCCGTAA | 0.244 |
| ACTGGATG | -0.18 |
| AGGGAACC | 0.00984 |
| AAACTGTC | -0.0481 |
| AGCGCTAT | -0.048 |
| CGGTACCG | 0.234 |
| ACGAGTCT | 0.324 |
| CGTTTGGA | 0.366 |
| CATGCTCA | -0.229 |

| Sequence | PBM E-score |
| --- | --- |
| CAACGATG | 0.207 |
| ATACGATC | 0.457 |
| AGTCGTGC | -0.0872 |
| GCCGTTGA | -0.138 |
| CGTATGGC | 0.4 |
| ATATCAAG | 0.0598 |
| CTTTTTTA | -0.19 |
| CGTTCCGC | 0.458 |
| CTAAACAG | -0.109 |
| CACGATAG | -0.065 |
| ATAACGGC | 0.146 |
| CGCGCAAA | 0.188 |
| CTCACGAC | -0.0734 |
| ACGAGCTG | 0.411 |
| AATACCGT | 0.197 |
| ATCATCAT | 0.0455 |
| GCCTCTAC | -0.123 |
| CATACGAA | 0.451 |
| GTATCGGA | 0.199 |
| CCGTAGCA | 0.165 |
| AGTATAAG | 0.109 |
| AGCAATAG | -0.0955 |
| CTGTCCCA | -0.11 |
| TGGGTAAA | 0.0399 |
| AACGACAT | 0.434 |

| Sequence | PBM E-score |
| --- | --- |
| AGATCGTA | 0.389 |
| GCGAGGCA | 0.296 |
| ACTACTAG | -0.0821 |
| ACGAACGT | 0.307 |
| AGAATTGC | -0.0838 |
| AGTACTAT | 0.0505 |
| CAACGATA | 0.263 |
| CCAACTTA | -0.115 |
| GCCTTTAA | -0.198 |
| GCCTAGCA | -0.213 |
| CCGCGACG | 0.0789 |
| CCTTACGC | 0.205 |
| AACGACCC | 0.386 |
| ACGTATAA | 0.412 |
| GACGCCCC | -0.0249 |
| AGTCGTAT | 0.46 |
| ATGGGCCC | -0.157 |
| ACGACAAT | 0.368 |
| CGTCGTAA | 0.446 |
| AGTTCCCC | -0.0578 |
| GGTTCGAC | 0.0422 |
| AGGGGAAA | -0.223 |
| GCGTTCCC | 0.104 |
| GACGATAC | 0.127 |
| AACGACAA | 0.41 |

| Sequence | PBM E-score |
| --- | --- |
| AGCGCCGC | -0.188 |
| GGTGCCAA | -0.179 |
| GGATACCA | -0.0853 |
| AGTACCAA | -0.119 |
| ACCGAAGT | 0.207 |
| CCGTTCCA | 0.373 |
| AGAGAGAT | -0.163 |
| CAGAACGC | -0.0854 |
| ACGCGGGA | 0.062 |
| TGTACCAA | 0.036 |
| CGGAAACG | 0.269 |
| CCCGAAGA | 0.0524 |
| CGCAAGCG | 0.142 |
| CCGTCTTA | -0.174 |
| CATATCCA | -0.0799 |
| AGCATACT | 0.0121 |
| AGTCGTTA | 0.273 |
| CCACTCGC | 0.184 |
| AGTAGCGA | 0.153 |
